Source: PubChem
The sample as a whole holds a higher share of hits than the screen did.
Shiga toxin inh: A qHTS for Small Molecule Inhibitors of Shiga Toxin. AID 2315, 2010. Vero cells, Shiga toxin protein synthesis inhibition reporter. inhibition, % at 38.7 µM. 290,000 tested, 9.2% active; in the data active means inhibition mostly above about 28%, no sharp cut-off; inactive means mostly below about 43%; further: 0% is about no effect
Marburg entry inh: qHTS for inhibitors of binding or entry into cells for Marburg Virus. Marburg virus pseudotyped entry inhibition, cell reporter. Potency, µM (doses to about 37.8 µM), for the others: top-dose activity change, negative = inhibition, hits mostly inhibitors. 300,000 tested, 1.8% active. AID 540276, 2011; calls by dose curve; tested in HEK293 cells; further: potency means the concentration at half of the fitted maximal effect; on the % scale 0 is the no-effect control and ±100 the full control effect
CHX counter: Cycloheximide Counterscreen for Small Molecule Inhibitors of Shiga Toxin; cell reporter, cycloheximide protein synthesis inhibition counterscreen; max response, %; 300,000 tested, 12% active; AID 2314, 2010; in the data active means max response mostly above about 13%, no sharp cut-off; inactive means mostly below about 14%; further: read at 38.3 µM for the half of the compounds with a filed dose; 0% is about no effect
LASV entry inh: qHTS for Inhibitors of binding or entry into cells for Lassa Virus; Lassa virus pseudotype entry inhibition, cell reporter; Potency, µM (highest dose often 37.9 µM), for inactives: at the highest dose activity change, negative = inhibition, usual class: inhibitors; 300,000 tested, 1.2% active; AID 540256, 2011; calls by dose curve; tested in HEK293 cells; further: potency means the concentration at half of the fitted maximal effect; on the % scale 0 is the no-effect control and ±100 the full control effect; nearly all actives have a fitted effect of over 50% in size
Vaccinia Venus: qHTS for Stage-Specific Inhibitors of Vaccinia Orthopoxvirus: Venus Reporter Primary qHTS. Vaccinia virus Venus reporter expression, fluorescence. Potency, µM (doses to about 36.5 µM), inactives show top-dose activity change, negative = inhibition, hits mostly inhibitors. 330,000 tested, 0.46% active; calls by dose curve; tested in A549 cells; further: potency means the concentration at half of the fitted maximal effect; on the % scale 0 is the no-effect control and ±100 the full control effect; nearly all actives have a fitted effect of over 30% in size
VACV mCherry inh: qHTS for Stage-Specific Inhibitors of Vaccinia Orthopoxvirus: mCherry Reporter Primary qHTS | Vaccinia virus mCherry reporter infection, fluorescence | Potency, µM (highest dose often 36.5 µM), for inactives: at the highest dose activity change, negative = inhibition, actives largely listed as inhibitors | 310,000 tested, 0.63% active | AID 720579, 2013; calls by dose curve; tested in A549 cells; further: potency means the concentration at half of the fitted maximal effect; on the % scale 0 is the no-effect control and ±100 the full control effect; nearly all actives have a fitted effect of over 35% in size
* hit, by the source's call; i = inactive; ? = inconclusive; . = no result shown; + = active, no number; ! = not active in a repeat; [ ] = remark or other dose.

SMILES	Shiga toxin inh	Marburg entry inh	CHX counter	LASV entry inh	Vaccinia Venus	VACV mCherry inh
Cc1c(NC(=O)Nc2cccs2)cccc1[N+](=O)[O-]	32.3	.	12.2*	.	.	.
CCC(CC)C(=O)Nc1cccc(C(=O)Nc2ccc(S(N)(=O)=O)cc2)c1	-5.9	6.3%[46.1 µM]	-4.5	-25.1%[46.1 µM]	-9.3%	-6.4%
COc1ccc2[nH]c(C(=O)N/N=C/c3ccc(OC)c(O)c3)cc2c1	20.4	?	12.0	5.62µM*	-26.9%	11.2µM*
Cc1ccc2nc(-c3ccc(NC(=O)C(F)(F)F)cc3)sc2c1	.	?	.	29.8%[46.1 µM]	-16.9%	-24.5%
Cc1nc2scc(C)n2c(=O)c1S(=O)(=O)Nc1ccc(N2CCOCC2)cc1	7.1	4.2%[46.1 µM]	-1.9	-15.6%[46.1 µM]	-17.5%	?
O=C(Nc1nnc(CCc2ccccc2)s1)c1cccs1	10.0	2.1%	6.3	26.2%	-3.4%	.
Cn1cc(CN2CCCCC2C(=O)Nc2ccc(-n3cccn3)cc2)cn1 (centres undefined)	-8.6	.	0.8	.	.	.
CC1Oc2ccccc2N(CC(=O)c2ccc(F)cc2)C1=O (centres undefined)	17.6	15.1%[46.1 µM]	23.1	14.7%	-1.5%	-5.4%
COc1ccc(Cl)cc1NC(=O)CCCN1C(=O)C(c2ccccc2)Oc2cccnc21 (centres undefined)	.	.	.	-1.6%[46.1 µM]	-22.1%	-25.3%
O=S(=O)(NCc1ccccc1Cl)c1ccc(-n2cccn2)cc1	-5.3	.	1.7	.	.	.
COc1cc(OC)c(NC(=O)c2c(C)oc3ncn(C)c(=O)c23)cc1Cl	.	3.6%[46.1 µM]	.	0.3%[46.1 µM]	-3.5%	-2.5%
O=C(C[n+]1ccncc1)c1ccc2ccccc2c1	.	.	.	.	1.4%	22.6%
CCOC(=O)c1sc(NC(=O)c2cccs2)nc1C	70.0*	0.9%	17.3*	.	.	.
CCCCn1cnc2c(cnn2-c2ccc(F)cc2)c1=O	120.0*	?	27.2*	-16.0%	-24.1%	.
COc1cccc(-c2cc3c(-n4cccc4)ncnc3o2)c1	43.1*	?	11.7	-28.9%	-5.7%	-11.4%
O=C(c1ccc(F)c([N+](=O)[O-])c1)N1CC2CC(C1)c1cccc(=O)n1C2 (centres undefined)	104.9*	.	44.2*	.	.	.
CN(C)C=NC(=O)c1cc(C(=O)c2ccccc2Cl)c[nH]1	12.9	3.1%[46.1 µM]	-0.4	10.4%	-9.3%	i
COc1cc2c(cc1OC)C(COc1ccc3c(C)cc(=O)oc3c1)N(C(=O)c1ccc(C)c(C)c1)CC2 (centres undefined)	.	7.5%[46.1 µM]	.	?	-21.2%	-13.6%
Cc1ccc(C(=O)NC(=S)Nc2ccc3c(c2)OCCO3)c(C)c1	71.0*	7.2%	33.2*	-13.3%	-22.9%	.
CCOC(=O)c1c(C)[nH]c(C(=O)COC(=O)c2ccc(O)cc2)c1C	54.1*	5.2%[46.1 µM]	22.4*	?	-12.8%	-22.0%
CC(C)(C)C1=CC(=O)C(N2CCOCC2)=CC1=O	26.6	?	-3.3	12.6µM*	-12.6%	i
COc1ccc(/C(C)=N/N=C(N)N)c(OC)c1	4.2	.	-1.6	.	.	.
COc1cccc([C@@H]2NC(=O)CC=C[C@H](C)[C@H](c3cccc(OC)c3)NC(=O)CC=C[C@H]2C)c1	.	15.8%[14.2 µM]	.	.	.	.
O=c1c2ccccc2nc(SCc2cn3ccsc3n2)n1-c1ccccc1	-3.7	-8.5%[46.1 µM]	0.4	?	-22.2%	.
CCN(C(=O)c1cc2ccccc2oc1=O)c1cccc(C)c1	77.7*	26.9%	53.0*	?	.	.
SMILES	Shiga toxin inh	Marburg entry inh	CHX counter	LASV entry inh	Vaccinia Venus	VACV mCherry inh
O=C(CNC(=O)c1cccs1)OCC(=O)c1ccccc1	-20.4	?	-4.6	-2.7%	-19.5%	-13.2%
CCNC(=S)NNC(=O)c1csc(CC)c1	3.0	3.2%	-1.6	5.5%	.	.
CCOC(=O)c1c(CN2CCN(CCO)CC2)n(C)c2cc(Br)c(OC)cc12	-13.3	8.2µM*!	-4.7	?	.	.
O=C(CCS(=O)(=O)c1ccccc1)Nc1nc2cc3c(cc2s1)OCCO3	90.3*	.	44.8*	.	.	.
CCOC(=O)c1[nH]c(C)c(C(=O)Nc2ccc(C)cc2C)c1C	-5.3	.	-2.4	.	-14.3%	-18.8%
c1ccc(-c2nnc(NC3=NCCC3)o2)cc1	22.2	?	25.1	7.08µM*	-8.5%	-9.5%
Cc1cc(Cl)c2oc(C(=O)N(C)CC3CCOCC3)c(C)c2c1	71.0*	.	38.2*	.	.	.
COCCNC(=O)CSc1n[nH]c(=O)n1CCc1ccccc1	-2.5	.	1.3	.	.	.
Cc1ccc(CN2C(=O)c3ccccc3C2C(=O)NC2CCCCCC2)cc1 (centres undefined)	.	0.0%[46.1 µM]	.	?	6.9%	-2.1%
CCC(C)c1ccccc1NC(=O)COC(=O)c1ccc(N2CCCC2)c([N+](=O)[O-])c1 (centres undefined)	-12.6	16.9%	-1.5	2.5%	-11.0%	-13.2%
CCC/C(=N/NC(=O)c1csc(C)c1C)c1ccc(Cl)s1	91.9*	11.0%	36.4	-28.1%	-9.2%	-22.7%
CC1CCN(C(=O)c2ccc(C(=O)N3CCC(C)CC3)cc2)CC1	.	2.9%	.	.	.	.
O=C(NCc1csc(-c2cccs2)n1)c1cccc(Cl)c1	54.5	15.2%[46.1 µM]	14.3*	?	-22.9%	-9.5%
COc1ccc(N2C(=O)c3ccccc3NC23CCCC3)cc1	43.6*	?	31.5*	?	-14.5%	-18.9%
COc1ccc(C(CCNC(C)c2ccccc2)c2ccc(F)cc2)cc1 (centres undefined)	-18.8	?	-8.2	?	?	11.2µM*
O=C1CC[C@@H](C(=O)NCC2Cc3cc(Cl)cc(-c4ccc5[nH]ccc5c4)c3O2)N1 (some centres undefined)	.	.	.	.	5.3%	-19.8%
CCN(/N=C/c1ccc(Cl)cc1)c1cc(=O)n(C)c(=O)[nH]1	+	-18.0%	34.1*	7.0%	0.0%	i
O=C(Cc1cc(=O)oc2cc(O)ccc12)NN=Cc1ccc(N(CCCl)CCCl)cc1	.	4.47µM*	.	?	-16.8%	i
Cc1cc(C(=O)Nc2ccc(Br)cc2)cs1	83.5*	.	46.9*	.	.	.
CCN1CCN(C(=O)/C=C/c2cccc(Cl)c2)CC1	23.5	.	14.6*	.	.	.
O=C(CSc1nnc(-c2ccncc2)o1)N1CCCCCC1	33.7	26.1%[46.1 µM]	9.9	24.5%	-13.0%	-14.5%
